For 27 compounds, growth results are on record in PubChem BioAssay (NCI).

The panel holds about 83,000 compounds, 20% with a hit somewhere; the sample as a whole holds those more often.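 How to read the values: 0–100, growth inhibition (40 = 60% inhibited); 0, no net growth; -100 to 0, cell death (-40 = 40% of starting cells died; -100 = all dead).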 Unmarked numbers belong to inactive results. Calls of active or inactive are those of the source. The calls were made as follows: active = growth percent below 10; inactive = the rest.

The subject of the assay is HL-60(TB) leukemia. Kind of assay: NCI-60 one-dose screen, 48 h (100 = growth as untreated, 0 = no growth, -100 = all killed). The conditions noted are these: 10 µM unless noted.
As to `COc1cc(Nc2nc(NCCN)nc3cc[nH]c(=O)c23)cc(OC)c1`, the growth is 71.8%.
As to `O=C(Nc1cccc2c1CCCC2)c1cc2ccccc2cc1O`, the growth was 14.9%.
Under `COc1ccc(/C=C2\CCC3C(CCCC34OCCO4)C2=O)cc1` (configuration not stated) stands 78.3%; under `O=C1CC2C=CCN2C=C1NC(=O)c1ccccc1` (configuration not stated), 100%; under `CSc1nc(-c2cccc(NC(=O)CCl)c2)c(C#N)c(=O)n1C`, -22.1% (active).
As for `Cc1cn(C2CCCCC2)c(=O)[nH]c1=O`, the growth was 96.7%.
Turning to `CCN(CC)c1ccc(/C=C(\C#N)c2cc3ccccc3[nH]2)cc1`, the growth was 45.6%.
As to `COc1cc(C(=O)N(C(C)C)C2CCCCC2)cc(OC)c1OC`, the growth is 96.7%.
`CC(C)OC(=O)c1ccc2n1CCCc1cnc(Nc3ccccc3)nc1-2`: the growth was 79.1%.
With `OCCNCCNc1c2ccccc2nc2ccccc12`, the growth is 86.2%.
Turning to `CC/C(Cc1ccccc1)=C(\c1ccc(OCCCN(C)C)cc1)c1ccc(OC(=O)NCc2ccccc2)cc1`, the growth is 57.2%.
In the case of `O=C(CCN1CCCC1)Nc1ccc2c(Nc3ccc(Br)cc3)c3ccccc3nc2c1` it was -54.6% (active); in that of `CC(C)c1ccc(NC(=O)Nc2ccc(NC(=O)c3ccccc3N)cc2)cc1`, 50.1%; in that of `Cc1cc2oc(/C=C/c3ccccc3)cc(=O)c2c(C)c1Cl`, 80.8%.
In the case of `O=c1c2c3c(sc2n2c(CCl)nnc2n1Cc1ccccc1)CCCC3` it was -59.8% (active).
Under `CN(C)CCCCC(C(=O)CBr)(c1ccccc1)c1ccccc1` stands -36.1% (active); under `COc1ccc(C(Cn2ccnc2)Sc2ccc(Cl)c(Cl)c2)cc1` (configuration not stated), 70.7%; under `CCCCCCC12CCC(=O)N1CCc1cncn12` (configuration not stated), 85.4%.
With `CN1CCN(C2=C(Cl)C(=O)c3ccccc3C2=O)CC1`, the growth was 24.8%.
Under `CCOC(=O)[C@@H]1CCCN(S(=O)(=O)c2ccc(S(=O)(=O)N(CC)CC)c(F)c2)C1` stands 81.4%; under `COC(=O)c1nc(-c2ccc(C)cc2)oc1N1CCOCC1`, 93.7%; under `O=C(Nc1nc2ccccc2s1)Nc1ccc([N+](=O)[O-])cc1Cl`, 78.8%.
Turning to `CC(=O)/C(=C/c1ccccc1)C(=O)CC(C)C`, the growth was 38.8%.
Turning to `O=S(=O)(O)c1ccc(N/N=C/c2ccccc2Cl)cc1`, the growth is 101%.
Under `CNC(=O)NCC1OC(n2cnc3c(NC(=O)Nc4ccccc4)ncnc32)C2OC(=O)CC12` (configuration not stated) stands 82.7%; under `O=C(CC(=O)c1cccc(Cl)c1)c1cccc(Cl)c1`, 4.17% (active).
As for `O=C(/C=C/C12c3ccccc3C(c3ccccc31)C1C(=O)N(c3ccccc3)C(=O)C12)c1ccc(Cl)cc1` (configuration not stated), the growth is 10.7%.
